The structures appear in SMILES notation. Inconclusive results are not listed. Active and inactive are the calls of the source. Calls come from the whole dose curve; as a rule, active = well fitted curve in the direction sought with a large enough effect; inconclusive = small, poorly fitted or top-dose-only effect, or another doubt; inactive = no such curve, though single readings can be large; an effect the other way counts as inactive or inconclusive.

A short description of test [1]: Cell Viability - LYMP2-005 (AID 967). Note: series mostly up to about 92 µM. The method in brief: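 Acute cytotoxicity is scored as a concentration-dependent drop in intracellular ATP in human lymphoblastoid LYMP2-005 cells after 24 h compound treatment. ATP is quantified by luciferase luminescence, and AC50 is derived by Hill-equation modelling.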
A short description of test [2]: Cell Viability - LYMP2-009 (AID 968). Note: nearly all actives have a fitted effect of over 55% in size. Note: potency is the fitted concentration of half-maximal effect.
Test [3] in a line: Cell Viability - LYMP2-011 (AID 969). Note: nearly all actives have a fitted effect of over 60% in size. Note: potency is the fitted concentration of half-maximal effect. The method in brief: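 In this qHTS cytotoxicity format, compounds are tested across concentrations on human lymphoblastoid cells in complete medium for 24 hours at 37 C. Viability is taken as cellular ATP measured by luciferase luminescence.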
Test [4] is described as follows: Cell Viability - LYMP2-013 (AID 970). Note: nearly all actives have a fitted effect of over 55% in size. Note: potency is the fitted concentration of half-maximal effect. The method in brief:
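Cytotoxicity is scored as a concentration-dependent drop in intracellular ATP in human lymphoblastoid cells after 24 hr compound exposure at 37 C. ATP is quantified by luciferase luminescence, and AC50 values come from Hill-equation modeling.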

Test [5] in a line: Cell Viability - LYMP2-015 (AID 971). Note: nearly all actives have a fitted effect of over 55% in size. Note: potency is the fitted concentration of half-maximal effect. The method in brief: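 Cells are seeded at 2500 per well and incubated 5 hr at 37 C. Compounds are added across a concentration series for 24 hr at 37 C. CellTiter-Glo is added, and luminescence is read after 30 min at room temperature.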
Test [6] in a line: Cell Viability - LYMP2-019 (AID 973). Note: nearly all actives have a fitted effect of over 55% in size. Note: potency is the fitted concentration of half-maximal effect. The method in brief: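 Cytotoxicity is scored as a concentration-dependent drop in cellular ATP after cells (2500/well) receive compound for 24 hr at 37 C. Tetraoctylammonium bromide serves as positive control.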
Test [7] is described as follows: Cell Viability - LYMP2-021 (AID 974). Note: potency is the fitted concentration of half-maximal effect. The method in brief:
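Loss of cellular ATP, measured with a luciferase-based CellTiter-Glo readout, serves as the toxicity signal in human lymphoblastoid cells treated for 24 hours at 37 C. Potency is reported as AC50 from a standard Hill model.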

Test [8] can be described thus: Cell Viability - LYMP2-023 (AID 975). Note: nearly all actives have a fitted effect of over 55% in size. Note: potency is the fitted concentration of half-maximal effect. The method in brief: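 Steps: seed 2500 human lymphoblastoid cells per well, incubate 5 hr at 37 C, add compound for 24 hr at 37 C, add CellTiter-Glo, hold 30 min at room temperature, read luminescence. AC50 derived by Hill modelling.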
Test [9] is described as follows: Cell Viability - LYMP2-025 (AID 976). Note: series mostly up to about 92 µM. The method in brief: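 Acute cytotoxicity is scored as a concentration-dependent fall in intracellular ATP, measured by luciferase luminescence, in human lymphoblastoid LYMP2-025 cells exposed to compound for 24 hours at 37 C. AC50 values come from standard Hill fits.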
Test [10] is described as follows: Cell Viability - LYMP2-002 (AID 977).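 Note: compound exposure lasted 24 h at 37 °C.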 Note: potency is the fitted concentration of half-maximal effect. The method in brief:
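In this qHTS viability screen, 2500 human lymphoblastoid cells per well receive compound for 24 hr at 37 C, and luciferase-based ATP luminescence gives the viability signal. Tetraoctylammonium bromide serves as positive control.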

Test [11] in a line: Cell Viability - LYMP2-008 (AID 980). Note: nearly all actives have a fitted effect of over 60% in size. Note: potency is the fitted concentration of half-maximal effect. The method in brief: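 Cells seeded at 2500/well and rested 5 hr at 37 C; compounds added over a concentration range and incubated 24 hr at 37 C; CellTiter-Glo added, 30 min at room temperature; luminescence read and AC50 fitted with Hill model.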
Test [12] can be described thus: Cell Viability - LYMP2-010 (AID 981). Note: nearly all actives have a fitted effect of over 55% in size. Note: potency is the fitted concentration of half-maximal effect. The method in brief: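 Steps: seed 2500 LYMP2-010 cells per well; incubate 5 hr at 37 C; add compound; incubate 24 hr at 37 C; add CellTiter-Glo, wait 30 min at room temperature; read luminescence. Concentration-response fitted to Hill equation for AC50.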
Test [13] is described as follows: Cell Viability - LYMP2-012 (AID 982). Note: potency is the fitted concentration of half-maximal effect.
A short description of test [14]: Cell Viability - LYMP2-014 (AID 983). Note: nearly all actives have a fitted effect of over 50% in size. Note: potency is the fitted concentration of half-maximal effect. The method in brief: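 Cells are plated at 2500/well and left 5 hr at 37 C. Compounds are added across a concentration range and incubated 24 hr at 37 C in complete medium. CellTiter-Glo is added, and luminescence is read after 30 min at room temperature.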
Test [15] can be described thus: Cell Viability - LYMP2-016 (AID 984). Note: nearly all actives have a fitted effect of over 55% in size. Note: potency is the fitted concentration of half-maximal effect. The method in brief:
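Cells were seeded at 2500 per well and rested 5 hr before a 24 hr compound exposure at 37 C. Viability was then gauged as cellular ATP by luciferase luminescence, with AC50 values fitted to the Hill equation.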

Test [16] can be described thus: Cell Viability - LYMP2-018 (AID 985). Note: nearly all actives have a fitted effect of over 50% in size. Note: potency is the fitted concentration of half-maximal effect. The method in brief:
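Seed 2500 lymphoblastoid cells per well, incubate 5 hr at 37 C, add compound and incubate 24 hr at 37 C, add CellTiter-Glo, wait 30 min at room temperature, then read luminescence.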

Test [17] in a line: Cell Viability - LYMP2-020 (AID 986). Note: nearly all actives have a fitted effect of over 55% in size. Note: potency is the fitted concentration of half-maximal effect. The method in brief: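 Seed 2500 cells per well and incubate 5 hr at 37 C. Add compounds at a concentration series and incubate 24 hr at 37 C. Add CellTiter-Glo, wait 30 min at RT, read luminescence, and fit a Hill curve for AC50.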
Test [18] is described as follows: Cell Viability - LYMP2-022 (AID 987). Note: nearly all actives have a fitted effect of over 55% in size. Note: potency is the fitted concentration of half-maximal effect. The method in brief:
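Cells were seeded at 2500 per well, rested 5 hr at 37 C, and treated with titrated compounds for 24 hr at 37 C. Cellular ATP was then quantified by luciferase luminescence, and AC50 values were derived from Hill-modelled concentration-response curves.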

A short description of test [19]: Cell Viability - LYMP2-024 (AID 988). Note: nearly all actives have a fitted effect of over 60% in size. Note: potency is the fitted concentration of half-maximal effect. The method in brief: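 qHTS cytotoxicity, human lymphoblastoid line, complete medium; 24 h cpd treatment, 37 C; CellTiter-Glo ATP luminescence readout; tetraoctylammonium bromide positive control; AC50 via Hill fit.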
Test [20] is described as follows: Cell Viability - LYMP2-017 (AID 972). Note: nearly all actives have a fitted effect of over 55% in size. Note: potency is the fitted concentration of half-maximal effect. The method in brief: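 Cytotoxicity is scored as a concentration-dependent drop in cellular ATP in a human lymphoblastoid line after 24 hr treatment at 37 C. Values are AC50s from Hill-equation modelling.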

With `CCCCC1C(=O)N(c2ccccc2)N(c2ccccc2)C1=O`, the outcome in test [1] and in test [9] was inactive. Moreover, the Potency result in [2], in test [3], in test [4], in [5], in test [6] and in test [7] was “inactive” in each case. For the same compound, the Potency entry in test [8], in [10], in [11], in [12], in test [13] and in [14] was “inactive” each time. For the same compound, the Potency entry in test [15], in test [16], in test [17], in test [18] and in [19] was “inactive” in each case.

For the compound `CC/C(=C(\c1ccccc1)c1ccc(OCCN(C)C)cc1)c1ccccc1`, the Potency in test [2], in test [3], in [4], in [20], in test [6] and in test [7] was 50.1 µM (active) in each case. The Potency in test [8] was 50.1 µM (active); in test [10] it was 39.8 µM (active); in test [11], 50.1 µM (active); in [12] it was 50.1 µM (active); in [13] it was 50.1 µM (active); in test [14] it was 50.1 µM (active). Besides, the Potency in [15] was 39.8 µM (active); in test [16], 50.1 µM (active); in [17], 50.1 µM (active); in [18], 39.8 µM (active); in test [19] it was 50.1 µM (active).

Consider `CCCNC(=O)NS(=O)(=O)c1ccc(Cl)cc1`, for which the result in [1] and in test [9] was inactive. For the same compound, the Potency result in test [2], in [3], in test [4], in test [5], in test [20] and in test [6] was “inactive” in each case. Further, the Potency entry in test [7], in test [8], in [10], in test [11], in test [12] and in test [13] was “inactive” in each case. Besides, the Potency result in test [14], in [15], in [16], in test [17], in [18] and in [19] was “inactive” throughout.

In the case of `O=c1c(-c2ccc(O)cc2)coc2cc(O)ccc12`, the compound was called inactive in test [1] and in test [9]. Besides, the Potency result in test [2], in [3], in [4], in test [5], in test [20] and in test [6] was “inactive” throughout. For the same compound, the Potency entry in test [7], in test [8], in test [10], in [11], in test [12] and in test [14] was “inactive” in each case. The Potency result in test [15], in test [16], in test [17], in test [18] and in test [19] was “inactive” in each case.

As to `O=C(O)c1cc(O)c2c(c1)C(=O)c1cccc(O)c1C2=O`, the result in test [1] was inactive. For the same compound, in [5], the Potency was 50.1 µM (active). Moreover, the Potency result in test [12], in test [13], in [14], in test [15], in test [16] and in test [17] was “inactive” in each case. The Potency result in test [18] and in [19] was “inactive” in each case.

As for `CCn1cc(C(=O)O)c(=O)c2ccc(C)nc21`, the compound was called inactive in [1] and in [9]. Besides, the Potency result in [2], in [3], in test [4], in test [5], in test [20] and in [6] was “inactive” each time. Besides, the Potency result in [7], in test [8], in test [10], in [11], in test [12] and in [13] was “inactive” in each case. Besides, the Potency entry in [14], in test [15], in test [16], in test [17], in test [18] and in test [19] was “inactive” in each case.

For `O=C1NC(=O)C(c2ccccc2)(c2ccccc2)N1`, the compound was classed as inactive in [1] and in [9]. For the same compound, the Potency result in [2], in [3], in test [4], in test [5], in test [20] and in [6] was “inactive” each time. Also, the Potency entry in [7], in test [8], in test [10], in test [11], in [12] and in test [13] was “inactive” each time. The Potency result in test [14], in [15], in [16], in test [17], in test [18] and in test [19] was “inactive” throughout.

The values above are taken from PubChem BioAssay (NCATS).
